# From PubChem
# Pf growth 48h: P. falciparum growth inhibition at 48 hours (one generation) | P. falciparum luciferase growth in erythrocytes, 48 h | Potency, µM (titrated, usually from 28.7 µM), most hits filed as inhibitors | 310,000 tested, 5.9% active | AID 504832
#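 First compound was added to culture medium, then infected red cells at 0.1% parasitemia and 2% hematocrit (final). After incubation at 37 C under 5% CO2, luciferase detection reagent was dispensed and light output recorded.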
# Pf growth 96h: P. falciparum growth inhibition at 96 hour, primary screen for plastid delayed-death inhibitors | P. falciparum luciferase reporter growth, 96 h | Potency, µM (top dose mostly 28.7 µM), hits mostly inhibitors | 320,000 tested, 6.9% active | AID 504834
#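 96 h incubation, 37 C, 5% CO2, of luciferase-reporter P. falciparum-infected RBCs (2% hematocrit, 0.05% parasitemia final) with test compounds; endpoint luminescence.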
# Shiga inhibitor: blocks Shiga toxin action in Vero cells | Vero cells, Shiga toxin protein synthesis inhibition reporter | inhibition, % at 38.7 µM | 290,000 tested, 9.2% active; in the data active = inhibition mostly above about 28%, no sharp cut-off; inactive = mostly below about 43%
# NS1 function inh: blocks influenza NS1 protein function; Potency, µM (series often up to 46.1 µM); 270,000 tested, 0.4% active; AID 2326; calls by dose curve; also: actives are rising curves; nearly all actives have a fitted effect of over 50% in size
#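 A cell-based growth assay was used: compounds that relieve NS1-induced slow growth of budding yeast raise OD600. Assay medium was yeast nitrogen base with ammonium sulphate and -URA supplement, pH 6.0, with 2% galactose.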
# Cycloheximide cs: counter-screen hit for Shiga toxin inhibitors, cycloheximide. cell reporter, cycloheximide protein synthesis inhibition counterscreen. max response, %. 300,000 tested, 12% active. AID 2314; in the data active = max response mostly above about 13%, no sharp cut-off; inactive = mostly below about 14%; also: read at 38.3 µM for the half of the compounds with a filed dose
# Sm TGR inh: blocks Schistosoma mansoni thioredoxin glutathione reductase | 360,000 tested, 3% active | Q962Y6 | AID 485364 | purified TGR, DTNB reduction, TNB absorbance 405 nm | Potency, µM (titrated, usually from 114 µM), hits mostly inhibitors; also: nearly all actives have a fitted effect of over 60% in size
#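 Kinetic colorimetric format: TGR-catalysed, NADPH-driven DTNB reduction monitored via TNB absorbance. Enzyme dispensed at 20 nM; compound exposure 15 min at room temperature before reaction start.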
# Numbers stand for hits; i = inactive; ? = inconclusive; nt = no result shown. Most compounds without a hit are left out; they make up all but 21% or so of the library. Unless noted, calls follow the shape of the dose curve; as a rule, active = well fitted curve in the direction sought with a large enough effect; inconclusive = small, poorly fitted or top-dose-only effect, or another doubt; inactive = no such curve, though single readings can be large; an effect the other way counts as inactive or inconclusive.
SMILES,Pf growth 48h,Pf growth 96h,Shiga inhibitor,NS1 function inh,Cycloheximide cs,Sm TGR inh
CC(=O)N(Cc1ccc2c(c1)OCO2)C1CC(=O)N(CCc2ccccc2)C1=O (stereo unspecified),i,?,i,i,i,22.4µM
CCC(C)CCCCC(=O)N[C@@H](CCN)C(=O)N[C@H](C(=O)N[C@@H](CCN)C(=O)N[C@H]1CCNC(=O)C([C@@H](C)O)NC(=O)[C@@H](CCN)NC(=O)[C@H](CCN)NC(=O)[C@H](CC(C)C)NC(=O)[C@@H](CC(C)C)NC(=O)[C@H](CCN)NC1=O)[C@@H](C)O (stereo partly specified),nt,nt,i,nt,i,nt
O=C(Nc1ccccc1)C(=O)Nc1ccccn1,i,i,169,i,63,i
COCCN(CC(=O)Nc1ccccc1C(F)(F)F)C(=O)/C=C/c1cc(Cl)c2c(c1)OCO2,?,?,nt,nt,nt,i
Cc1cc(C)cc(NC(=O)Nc2ccc(Cl)cn2)c1,i,?,i,i,i,i
COc1ccc(C(=O)OCC(=O)N2CCOCC2)cc1S(=O)(=O)N1CCOCC1,i,?,nt,nt,nt,i
COc1ccc(/C=N/NC(=O)c2c(C)nnn2-c2nonc2N)cc1OC,?,i,i,nt,i,i
CCS(=O)(=O)N1N=C(c2cccs2)CC1c1cc2cc(C)ccc2nc1Cl (stereo unspecified),?,?,i,i,32,i
Cc1cc(C)cc(N2C(=O)NC(=O)/C(=C\c3cccn3-c3ccccc3)C2=O)c1,i,?,i,i,14,i
CCCCN(C(=S)NC(=O)c1cc(OC)c(OC)c(OC)c1)c1c(N)n(Cc2ccccc2)c(=O)[nH]c1=O,i,i,i,i,i,i
CC1(C)Cc2c(sc(NC(=O)C(=O)NCCCN3CCOCC3)c2C#N)CO1,i,i,i,i,i,i
C=CCNC(=O)c1cc(-c2ccc(Br)cc2)on1,i,i,89,i,24,i
Cc1cc(N(C)C)nc(Nc2ccccc2)n1,13µM,12µM,nt,nt,nt,i
Cc1cc(C)cc(Nc2nc3ccccc3nc2-n2nc(C)cc2C)c1,nt,nt,nt,nt,nt,i
CC1Cc2cc(S(=O)(=O)N3CCN(C)CC3)ccc2N1C(=O)C1CC1 (stereo unspecified),?,5.86µM,i,i,i,i
O=C(Cn1cc(SCc2ccc(F)cc2)c2ccccc21)N1CCOCC1,i,i,16,i,36,i
Cc1ccc(C(=O)N2CCN(Cc3ccccc3)CC2)cc1S(=O)(=O)N1CCOCC1,i,?,nt,nt,nt,i
O=[N+]([O-])c1ccc(N2N=C(c3ccccc3)CC2c2ccccc2O)cc1 (stereo unspecified),?,?,i,i,i,i
O=C(CN1C(=O)C2CCCCN2c2ccc(C(=O)N3CCCC3)cc21)NCc1ccccc1 (stereo unspecified),nt,nt,nt,nt,nt,i
CCOc1ccc(C2/C(=C(/O)c3ccc(OC)cc3)C(=O)C(=O)N2c2cc(C)on2)cc1OC (stereo unspecified),nt,i,i,i,i,i
CC(CC1CC(C)(C)OC1=O)C(=O)Nc1ccc([N+](=O)[O-])cc1 (stereo unspecified),?,1.7µM,i,i,i,i
CNC(=O)C1CCN(Cc2cc3ccccc3n2Cc2cccc(C)c2)CC1,nt,nt,nt,nt,nt,i
CCCc1cc(C(=O)NCc2ccco2)no1,nt,13µM,72,i,15,?
Cc1noc(NS(=O)(=O)c2ccc(NC(=O)Cc3ccc([N+](=O)[O-])cc3)cc2)c1C,i,i,i,i,i,i
Cc1ccccc1Nc1nc(CSc2nnc(-c3ccoc3C)n2C)cs1,i,i,i,i,21,35µM
SMILES,Pf growth 48h,Pf growth 96h,Shiga inhibitor,NS1 function inh,Cycloheximide cs,Sm TGR inh
CC(=O)c1ccc(NC(=O)C(C)n2c3ccccc3c3nc(=O)cc(C)n32)cc1 (stereo unspecified),?,?,i,i,i,i
COC(=O)Cc1ccc(OCc2ccc(Cl)nc2)cc1,i,i,52,i,37,i
Cc1ccccc1C[C@H](C(=O)O)N1C(=O)c2ccc(C(=O)O)cc2C1=O,i,i,i,nt,i,i
O=C(COc1ccc(F)cc1Cl)Nc1cccc(S(=O)(=O)N2CCCCCC2)c1,?,13µM,nt,nt,nt,i
COCc1[nH]nc2c1C(c1ccc(OC)cc1)C(C#N)=C(N)O2 (stereo unspecified),i,1.31µM,i,i,i,i
COc1ccc(S(=O)(=O)N(C)CC(=O)Nc2ccc3c(c2)OCO3)cc1OC,i,i,i,i,7.8,i
Cc1sc2nc(SCC(=O)c3cc(C)n(CC4CCCO4)c3C)n(C(C)C)c(=O)c2c1C (stereo unspecified),?,8.28µM,i,i,i,i
COc1ccc(S(=O)(=O)N/N=C\c2ccccc2F)cc1,i,i,i,i,i,i
CCN(CC)S(=O)(=O)c1ccc2oc(C(=O)NCc3ccc(F)cc3)c(C)c2c1,8.28µM,nt,i,i,i,i
O=C(Nc1ccc(-c2nc3ccccc3[nH]2)cc1)c1ccc2c(c1)OCO2,9.28µM,5.22µM,i,i,28.3,i
CC(=O)N(C)c1ccc(NC(=O)Nc2ccccc2C)cc1,i,i,82,nt,39,i
Cc1ccc(C2C(C#N)=C(N)N(c3cccnc3)C3=C2C(=O)CCC3)s1 (stereo unspecified),i,i,51.0,i,i,nt
CN(C(=O)c1cc2ccccc2oc1=O)C1(C)CCS(=O)(=O)C1 (stereo unspecified),i,i,i,nt,i,i
CCN(C(=O)CCn1cnc2onc(-c3ccc(F)cc3)c2c1=O)c1ccc(OC)cc1,nt,nt,nt,nt,nt,i
CCCc1cc(C(=O)Nc2ccc(C#N)cc2)no1,i,i,i,i,15,i
Cc1ccc(C(=O)N2CCN(S(=O)(=O)c3ccc(Br)cc3)CC2)o1,6.6µM,?,i,i,i,i
CC1CCCCN1C(=O)CSc1nc2ncccc2[nH]1 (stereo unspecified),i,i,i,i,i,i
Cc1ccc(OC(=O)c2cc(C)nn2C(C)(C)C)cc1,i,i,i,i,i,i
CCOC(=O)c1ccc(NC(=S)NC(=O)C2CCCC2)cc1,?,i,i,i,27,?
COc1ccc(C(=O)Nc2cccc(C(=O)NCc3ccco3)c2)cc1,i,i,i,i,12,i
Cc1c(CNC2CCCCC2)c(C(=O)O)c(C)n1Cc1ccccc1F,nt,nt,nt,nt,nt,i
Clc1ccc(-n2ncc3c(N4CCCCCC4)ncnc32)cc1,i,i,i,i,21,i
C=CCn1c(SCC(=O)NC2CCCC2)nc2sc(C)cc2c1=O,i,6.6µM,nt,nt,nt,i
O=c1cc(C(F)(F)F)[nH]c2ccccc12,i,?,i,i,i,i
Cn1c(SCC(=O)c2ccccc2)nnc1-c1ccco1,i,14.7µM,62.6,i,41.4,?
CCN(CCCNC(=O)Cn1ncc2c3ccccc3n(C)c2c1=O)c1cccc(C)c1,nt,nt,nt,nt,nt,i
CC(=O)c1ccc(S(=O)c2ccccc2)cc1 (stereo unspecified),i,i,i,i,i,i
CC(=O)Nc1ccc(-n2c(CCC(=O)O)ccc2-c2ccc(Br)cc2)cc1,nt,nt,nt,nt,nt,35µM
